Rv3671c protease = inhibits the M. tuberculosis serine protease Rv3671c; P9WHR9; inhibition, % at 5.96 µM; 320,000 compounds, 0.048% hits; in the data active = inhibition above about 38%;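 also: extracellular domain of Rv3671c used as enzyme; 0% = enzyme with DMSO and 100% = no enzyme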
Target sequence (P9WHR9 whole entry, looked up, the tested form may be a part): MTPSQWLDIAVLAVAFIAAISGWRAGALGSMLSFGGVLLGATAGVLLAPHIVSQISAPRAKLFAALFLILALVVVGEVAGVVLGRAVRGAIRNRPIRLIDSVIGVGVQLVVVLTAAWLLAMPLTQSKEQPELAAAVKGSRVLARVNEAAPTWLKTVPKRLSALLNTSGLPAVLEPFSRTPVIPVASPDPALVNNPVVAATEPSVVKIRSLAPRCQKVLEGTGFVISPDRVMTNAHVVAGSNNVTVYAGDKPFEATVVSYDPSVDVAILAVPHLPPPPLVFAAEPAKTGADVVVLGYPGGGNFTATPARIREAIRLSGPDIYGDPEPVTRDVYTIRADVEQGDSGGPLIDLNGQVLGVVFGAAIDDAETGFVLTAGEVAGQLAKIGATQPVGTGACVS
GDH-TPI counter-1 = counter-screen for M. tuberculosis FBA inhibitors: GDH-TPI coupled enzymes; inhibition, % at 4.8 µM; 360,000 compounds, 1.2% hits; GDH-TPI coupled enzyme counterscreen, NADH absorbance; in the data active = inhibition above about 30%;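 also: 0% = DMSO wells and 100% = wells lacking the enzyme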
FadD28 FP inh = inhibitors of Mycobacterium tuberculosis FadD28 bisubstrate binding; FadD28 bisubstrate probe binding, fluorescence polarization; inhibition, % at 12.5 µM; 360,000 compounds, 0.22% hits; in the data active = inhibition above about 8.5%, passing the limit was not always enough
Mtb FBA inh = inhibits M. tuberculosis FBA enzyme; purified M. tuberculosis FBA, fluorescence read-out; inhibition, % at 1 µM; 360,000 compounds, 2.3% hits; AID 588726;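 also: 0% = vehicle and 100% = reference inhibitor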
BioA inh = blocks M. tuberculosis BioA enzyme activity. 360,000 compounds, 0.096% hits. purified M. tuberculosis BioA enzyme, plate reader. inhibition, % at 9.99 µM; in the data active = inhibition above about 40%
Mtb FBA confirm = Mtb FBA inhibition, confirmed. shares compounds with Mtb FBA inh. purified M. tuberculosis FBA, fluorescence read-out. inhibition, % at 1 µM. 5,600 compounds, 78% hits. AID 651616;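 also: 0% = vehicle wells and 100% = reference inhibitor wells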
GDH-TPI counter-2 = counter-screen for M. tuberculosis FBA inhibitors: GDH-TPI coupled enzyme inhibition | shares compounds with Mtb FBA inh | GDH-TPI coupled enzyme counterscreen, fluorescence | inhibition, % at 1 µM | 5,600 compounds, 81% hits | AID 652141; in the data active = inhibition above about 10%
An asterisk follows results filed as active; . = no result shown; + = active, no number. An excerpt weighted towards active compounds, which were near 3% of everything screened. Rule as the data show it, unless noted: active = inhibition above about 27%; inactive = the rest.

SMILES	Rv3671c protease	GDH-TPI counter-1	FadD28 FP inh	Mtb FBA inh	BioA inh	Mtb FBA confirm	GDH-TPI counter-2
Cc1ccc(S(=O)(=O)N/N=C\c2cc3c(cc2Br)OCO3)cc1	-7	8	-3	42*	1	9	-4
CCCCn1c(-c2ccc(OC)cc2)nc2c(=O)n(C)c(=O)[nH]c21	1	-4	0	58*	.	107*	106*
COc1cc([N+](=O)[O-])cc(/C=N/NC(=O)c2ccc(NC(=O)c3ccc(C)cc3)cc2)c1O	.	3	-1	-5	.	.	.
CO[C@@H](C(=O)N(C)C[C@@H]1OCc2ccccc2-c2ccccc2C(=O)N([C@H](C)CO)C[C@H]1C)c1ccccc1	.	.	.	.	0	.	.
C[C@H]1CCCCO[C@H](CN(C)C(=O)CCC(F)(F)F)[C@@H](C)CN([C@@H](C)CO)C(=O)c2cc(NS(=O)(=O)c3cccs3)ccc2O1	.	.	.	.	-7	.	.
Cc1cc(=O)oc2cc(OCC(=O)NC3(C#N)CCCCC3)ccc12	.	12	0	77*	1	58*	58*
C[C@H]1CN([C@@H](C)CO)C(=O)c2cc(-c3ccncc3)cnc2O[C@H]1CN(C)C(=O)Nc1ccc2c(c1)OCO2	.	.	.	.	0	.	.
C[C@@H]1CCCCO[C@@H](CN(C)S(=O)(=O)c2cn(C)cn2)[C@H](C)CN([C@@H](C)CO)C(=O)c2cc(NS(=O)(=O)c3ccccc3)ccc2O1	.	.	.	.	-1	.	.
CO[C@H]1CN(C)C(=O)c2cc(NC(=O)NC3CCCCC3)ccc2OC[C@@H](C)N(CC2CC2)C[C@@H]1C	.	.	.	.	3	.	.
O=C(Nc1cccc2ccccc12)N1CCN(Cc2ccccc2)CC1	-7	-13	-1	33*	0	96*	74*
c1ccc(SCc2cn3cccnc3n2)nc1	2	-7	-2	74*	.	65*	39*
C=CCn1c(C)cc(C(=O)Cn2c(C(C)O)nc3ccccc32)c1C (stereo unspecified)	9	7	-2	74*	-1	156*	119*
COc1ccc(-c2oc3ccccc3c2C(=O)OCc2ccc([N+](=O)[O-])cc2)cc1	-6	2	0	2	-3	.	.
CCCCN(CC)CCCNC(=O)c1cc2c(=O)n(CC)c3ccccc3c2s1	-9	14	-5	79*	0	6	-2
CNC(=O)/C(C#N)=C/c1c(N2CCN(C)CC2)nc2c(C)cccn2c1=O	-3	17	0	28*	0	62*	59*
O=S(=O)(c1cccs1)N1CN(CC2CCCO2)c2nc3ccccc3nc21 (stereo unspecified)	-2	21	0	51*	-2	70*	58*
CCOC(=O)c1c(C)[nH]c(C(=O)COC(=O)c2oc3ccc(OC)cc3c2C)c1C	-2	-1	0	7	-1	.	.
COc1ccc(-c2cn3cc(C)ccc3n2)cc1F	-3	8	1	37*	2	77*	65*
CCCCN(CC)CCNC(=O)c1cn(-c2ccc(Cl)cc2)c(=O)c2ccccc12	3	7	-4	-1	0	.	.
C[C@H](CO)N1C[C@H](C)[C@H](CN(C)C(=O)Nc2ccccc2)Oc2c(NC(=O)c3cnccn3)cccc2C1=O	.	.	.	.	-2	.	.
COc1cccc(/C=C/c2nc(S(=O)(=O)c3ccccc3)c(N(C)C)o2)c1	-6	22	-1	47*	-1	58*	44*
O=C(O)CCC(=O)NN1C(=O)c2ccccc2NC1c1ccco1 (stereo unspecified)	10	1	-3	32*	.	-4	-4
CCn1c(=O)c2cc(C(=O)NCCCOC)sc2c2ccccc21	6	26	0	54*	6	+	186*
Cc1cccn2c(=O)c3cc(C(=O)NC4CCCC4)c(=N)n(CCc4ccccc4)c3nc12	5	5	-1	63*	-2	119*	78*
CCCCn1c(-c2cccc(F)c2)nc2c1c(=O)[nH]c(=O)n2CC(C)C	2	-4	-3	0	2	.	.
SMILES	Rv3671c protease	GDH-TPI counter-1	FadD28 FP inh	Mtb FBA inh	BioA inh	Mtb FBA confirm	GDH-TPI counter-2
c1ccc2nc3c(nc2c1)c1ccccc1n3CCN1CCOCC1	2	15	-1	-1	.	.	.
CN(C)c1ccc(-c2ccnc3c2CC(C)(C(=O)Nc2ccc(Cl)c(C(F)(F)F)c2)O3)cc1 (stereo unspecified)	.	25	-4	84*	0	54*	40*
O=C(O)c1ccc(-c2nc(-c3ccc(Cl)cc3)cs2)cc1	.	2	-5	2	.	.	.
CO[C@@H]1CN(C)C(=O)c2cc(NC(=O)Nc3cccc(F)c3)ccc2OC[C@@H](C)N(C(=O)C2CC2)C[C@@H]1C	.	.	.	.	6	.	.
CN1C(=O)c2cc(NC(=O)c3cccc(F)c3)ccc2OC[C@H]2O[C@H](CC(=O)N3CCc4ccccc4C3)CC[C@H]21	.	.	.	.	4	.	.
Cn1c(=O)c2c(nc(SCCN3CCCCC3)n2Cc2ccccc2)n(C)c1=O	-10	-3	-2	-1	5	.	.
C[C@H]1CN([C@@H](C)CO)C(=O)c2cc(NC(=O)Cn3cnnn3)ccc2O[C@@H]1CN(C)S(C)(=O)=O	.	.	.	.	0	.	.
Cc1cc2nc(-c3ccccc3)cc(=O)n2[nH]1	-5	-10	-2	47*	2	+	+
CN(C)c1ccc(-c2ccnc3c2CC(C)(C(=O)NCCC(F)(F)F)O3)cc1 (stereo unspecified)	.	24	0	36*	0	97*	64*
CN(C)C(=O)[C@H]1[C@H](CO)[C@H]2Cn3c(ccc(C4=CCCCC4)c3=O)[C@@H]1N2Cc1cccnc1	.	.	.	.	-1	.	.
Cc1cc(OCc2nn[nH]n2)c2c(C)c(Cc3ccccc3)c(=O)oc2c1	-7	3	-7	105*	12	66*	58*
Cc1cccc(C)c1NC(=O)COc1ccc2c(C)c(Cc3ccccc3)c(=O)oc2c1	-4	16	-7	57*	-1	+	193*
CCN(CC)CCN(Cc1cc2cc3c(cc2[nH]c1=O)OCO3)C(=S)NCC1CCCO1 (stereo unspecified)	-1	17	0	56*	.	95*	70*
O=C(COc1ccccc1)Nc1cccc(-c2nc3cc4ccccc4cc3[nH]2)c1	-187	29	-3	72*	0	101*	79*
COCc1cc(=O)n2[nH]c(-c3ccccc3)cc2n1	0	1	-3	33*	-1	+	+
CCCCn1c(-c2ccc(Cl)cc2)nc2c(=O)n(C)c(=O)[nH]c21	.	0	0	17	-1	.	.
O=C(Cc1ccncc1)NCC[C@@H]1CC[C@H](NC(=O)Nc2ccc(Cl)cc2)[C@H](CO)O1	.	.	.	.	2	.	.
CCOC(=O)Nc1nnc(Cc2ccc(Cl)c(Cl)c2)s1	-1	-4	-1	103*	.	63*	47*
O=C(NCc1ccncc1)c1ccc(Cl)c(S(=O)(=O)N2CCCCC2)c1	5	6	0	8	.	.	.
CC1(C)CC(=O)C(C=Nc2ccccc2)=C(O)C1	8	27	-1	-1	.	.	.
O=c1nc2ccc(Cl)cn2c2ccc(S(=O)(=O)N3CCCCC3)cc12	1	11	0	60*	0	1	5
COc1ccc(S(=O)(=O)Nc2ccc3c(c2)C(=O)N([C@@H](C)CO)C[C@@H](C)[C@H](CN(C)C(=O)CCC(F)(F)F)OCCCC[C@@H](C)O3)cc1	.	.	.	.	1	.	.
CCN(CC)CCN1C2=C(C(=O)CC(C)(C)C2)C(c2cccc(F)c2)C2=C1CC(C)(C)CC2=O	2	14	-1	83*	.	+	200*
